# Source: publication PMC7862700, “An all-to-all approach to the identification of sequence-specific readers for epigenetic DNA modifications on cytosine”
# Assays:
# Test in all cases: DAPPL (digital affinity profiling via proximity ligation, sequencing); 10 mM Tris-HCl pH 7.5, 50 mM NaCl, 1 mM DTT, 4% glycerol, room temperature, 30 min; GST-TFs on glutathione beads, 16-mer random dsDNA library, 0.1% formaldehyde crosslink after washing; high values mean tight binding
# FLI1 = target: T1, FLI1 (Homo sapiens, UniProt Q01543 1-452); settings: protein: recombinant; tags: N-terminal GST; dsDNA, one strand shown
# T1 sequence: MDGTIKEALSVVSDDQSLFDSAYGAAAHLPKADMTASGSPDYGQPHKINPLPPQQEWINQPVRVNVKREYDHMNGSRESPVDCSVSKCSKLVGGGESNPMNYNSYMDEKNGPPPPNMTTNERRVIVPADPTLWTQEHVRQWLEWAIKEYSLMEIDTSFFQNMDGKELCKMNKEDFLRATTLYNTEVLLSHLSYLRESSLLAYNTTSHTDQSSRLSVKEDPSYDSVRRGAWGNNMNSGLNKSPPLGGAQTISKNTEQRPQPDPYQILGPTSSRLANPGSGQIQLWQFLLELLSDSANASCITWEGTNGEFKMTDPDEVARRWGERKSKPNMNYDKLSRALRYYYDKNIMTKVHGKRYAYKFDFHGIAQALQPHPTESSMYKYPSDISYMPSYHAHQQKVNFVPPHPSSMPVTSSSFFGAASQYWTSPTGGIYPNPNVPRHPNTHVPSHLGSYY
# Outline: (§1)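 GST fusions of human transcription factors were expressed in yeast and captured with glutathione beads. Once given DNA barcodes and pooled alongside a tag-only sample, they were incubated for 30 min at room temperature with 200 nmole of a random double-stranded 16-mer DNA library in Tris/NaCl/DTT/glycerol buffer, then washed, crosslinked (0.1% formaldehyde), proximity-ligated, PCR-amplified and sequenced on an Illumina NextSeq500. The binding signal of each hexamer is its read frequency for a factor divided by its frequency for the tag-only sample.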
# ELK1 = target: T2, ELK1 (Homo sapiens, UniProt P19419 1-428); settings: protein: recombinant; tags: N-terminal GST; dsDNA, one strand shown
# T2 sequence: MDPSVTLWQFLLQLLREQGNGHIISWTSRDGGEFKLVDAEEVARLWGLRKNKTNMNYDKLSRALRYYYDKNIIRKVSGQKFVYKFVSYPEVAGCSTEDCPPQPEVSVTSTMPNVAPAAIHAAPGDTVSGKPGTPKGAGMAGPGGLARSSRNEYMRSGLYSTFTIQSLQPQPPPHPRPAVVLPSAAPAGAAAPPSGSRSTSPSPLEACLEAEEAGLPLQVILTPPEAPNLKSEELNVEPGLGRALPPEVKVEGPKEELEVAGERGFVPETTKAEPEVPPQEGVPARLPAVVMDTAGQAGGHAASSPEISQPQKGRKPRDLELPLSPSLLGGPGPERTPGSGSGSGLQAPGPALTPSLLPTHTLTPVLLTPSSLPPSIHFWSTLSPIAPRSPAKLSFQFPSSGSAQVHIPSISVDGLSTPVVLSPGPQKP
# Outline: as §1
# GABPA = target: T3, GABPA (Homo sapiens, UniProt Q06546 1-454); settings: protein: recombinant; tags: N-terminal GST; dsDNA, one strand shown
# T3 sequence: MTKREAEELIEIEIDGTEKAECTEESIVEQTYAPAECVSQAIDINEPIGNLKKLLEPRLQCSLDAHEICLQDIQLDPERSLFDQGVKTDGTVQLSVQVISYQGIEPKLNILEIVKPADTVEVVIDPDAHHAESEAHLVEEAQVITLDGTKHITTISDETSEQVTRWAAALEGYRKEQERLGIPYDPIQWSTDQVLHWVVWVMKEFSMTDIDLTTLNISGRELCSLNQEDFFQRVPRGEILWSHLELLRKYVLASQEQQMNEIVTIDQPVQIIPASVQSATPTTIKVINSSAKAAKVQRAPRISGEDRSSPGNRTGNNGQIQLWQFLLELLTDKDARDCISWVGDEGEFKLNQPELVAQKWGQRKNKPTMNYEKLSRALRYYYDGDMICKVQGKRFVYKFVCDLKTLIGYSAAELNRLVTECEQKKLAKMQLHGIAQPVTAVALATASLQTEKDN
# Outline: as §1
# ERG = target: T4, ERG (Homo sapiens, UniProt P11308 1-479); settings: protein: recombinant; tags: N-terminal GST; dsDNA, one strand shown
# T4 sequence: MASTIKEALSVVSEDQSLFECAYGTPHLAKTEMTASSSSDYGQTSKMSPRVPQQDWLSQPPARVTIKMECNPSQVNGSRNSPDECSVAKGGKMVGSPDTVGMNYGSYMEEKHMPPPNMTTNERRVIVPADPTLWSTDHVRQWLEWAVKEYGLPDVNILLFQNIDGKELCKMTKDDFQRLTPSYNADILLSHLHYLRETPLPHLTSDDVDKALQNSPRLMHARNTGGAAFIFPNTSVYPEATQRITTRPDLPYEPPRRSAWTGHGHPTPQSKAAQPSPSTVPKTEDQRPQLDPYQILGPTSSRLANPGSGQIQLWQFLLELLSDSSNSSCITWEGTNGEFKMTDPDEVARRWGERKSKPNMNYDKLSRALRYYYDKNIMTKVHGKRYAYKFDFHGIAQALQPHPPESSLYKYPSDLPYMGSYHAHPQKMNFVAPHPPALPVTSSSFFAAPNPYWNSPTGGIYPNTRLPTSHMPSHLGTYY
# Outline: as §1
# ELF1 = ELF1 (Homo sapiens, UniProt P32519 1-619); settings: protein: recombinant; tags: N-terminal GST; dsDNA, one strand shown
# Sequence of ELF1 (P32519 whole entry): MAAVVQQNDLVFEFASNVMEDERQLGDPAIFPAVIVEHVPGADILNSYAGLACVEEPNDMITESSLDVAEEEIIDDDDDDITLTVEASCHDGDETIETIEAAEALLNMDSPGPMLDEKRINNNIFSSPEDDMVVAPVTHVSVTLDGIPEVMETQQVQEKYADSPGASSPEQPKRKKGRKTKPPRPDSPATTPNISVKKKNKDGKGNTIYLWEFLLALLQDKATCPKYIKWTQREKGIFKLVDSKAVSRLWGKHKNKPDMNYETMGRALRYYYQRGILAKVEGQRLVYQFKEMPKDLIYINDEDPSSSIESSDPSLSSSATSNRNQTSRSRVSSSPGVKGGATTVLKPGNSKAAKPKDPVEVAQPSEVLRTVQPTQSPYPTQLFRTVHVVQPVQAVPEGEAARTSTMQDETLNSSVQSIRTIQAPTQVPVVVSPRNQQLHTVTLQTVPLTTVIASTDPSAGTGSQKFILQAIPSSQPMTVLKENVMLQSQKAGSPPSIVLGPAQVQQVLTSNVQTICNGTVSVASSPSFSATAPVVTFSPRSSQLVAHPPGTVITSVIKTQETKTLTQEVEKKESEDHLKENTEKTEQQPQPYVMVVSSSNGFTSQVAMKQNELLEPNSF
# Outline: as §1
# EHF = target: T5, EHF (Homo sapiens, UniProt Q9NZC4 1-300); settings: protein: recombinant; tags: N-terminal GST; dsDNA, one strand shown
# T5 sequence: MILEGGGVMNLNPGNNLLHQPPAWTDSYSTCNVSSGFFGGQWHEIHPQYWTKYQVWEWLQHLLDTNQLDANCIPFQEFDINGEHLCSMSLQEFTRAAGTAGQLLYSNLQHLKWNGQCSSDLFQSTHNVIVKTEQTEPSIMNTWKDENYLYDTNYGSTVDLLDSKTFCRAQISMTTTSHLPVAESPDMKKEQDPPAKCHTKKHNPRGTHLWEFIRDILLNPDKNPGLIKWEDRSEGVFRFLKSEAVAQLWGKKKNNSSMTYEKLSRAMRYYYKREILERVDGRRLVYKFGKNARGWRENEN
# Outline: as §1
# SPI1 = SPI1 (Homo sapiens, UniProt P17947 1-270); settings: protein: recombinant; tags: N-terminal GST; dsDNA, one strand shown
# Outline: as §1
# SPIB = SPIB (Homo sapiens, UniProt Q01892 1-262); settings: protein: recombinant; tags: N-terminal GST; dsDNA, one strand shown
# Sequence of SPIB (Q01892 whole entry): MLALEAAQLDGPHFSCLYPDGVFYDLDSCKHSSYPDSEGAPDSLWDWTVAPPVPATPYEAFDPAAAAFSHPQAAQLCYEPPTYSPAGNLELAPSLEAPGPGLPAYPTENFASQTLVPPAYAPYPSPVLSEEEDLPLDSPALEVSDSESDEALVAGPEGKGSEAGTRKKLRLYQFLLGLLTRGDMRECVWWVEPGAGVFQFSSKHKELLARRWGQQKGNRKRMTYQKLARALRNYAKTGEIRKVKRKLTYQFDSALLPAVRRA
# Outline: as §1
# ELK3 = target: T6, ELK3 (Homo sapiens, UniProt P41970 1-407); settings: protein: recombinant; tags: N-terminal GST; dsDNA, one strand shown
# T6 sequence: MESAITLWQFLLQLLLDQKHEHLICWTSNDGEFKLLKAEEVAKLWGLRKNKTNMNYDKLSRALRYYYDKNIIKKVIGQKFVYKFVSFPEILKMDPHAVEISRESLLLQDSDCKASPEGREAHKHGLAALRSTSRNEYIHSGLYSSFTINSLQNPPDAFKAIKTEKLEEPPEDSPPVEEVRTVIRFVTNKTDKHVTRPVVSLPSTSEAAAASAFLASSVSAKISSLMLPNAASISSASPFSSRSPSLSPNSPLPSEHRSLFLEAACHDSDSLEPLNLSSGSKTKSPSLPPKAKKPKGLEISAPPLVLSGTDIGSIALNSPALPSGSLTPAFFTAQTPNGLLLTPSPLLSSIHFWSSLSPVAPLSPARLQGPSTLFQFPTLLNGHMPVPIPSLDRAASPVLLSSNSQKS
# Outline: as §1
# FEV = target: T7, FEV (Homo sapiens, UniProt Q99581 1-238); settings: protein: recombinant; tags: N-terminal GST; dsDNA, one strand shown
# T7 sequence: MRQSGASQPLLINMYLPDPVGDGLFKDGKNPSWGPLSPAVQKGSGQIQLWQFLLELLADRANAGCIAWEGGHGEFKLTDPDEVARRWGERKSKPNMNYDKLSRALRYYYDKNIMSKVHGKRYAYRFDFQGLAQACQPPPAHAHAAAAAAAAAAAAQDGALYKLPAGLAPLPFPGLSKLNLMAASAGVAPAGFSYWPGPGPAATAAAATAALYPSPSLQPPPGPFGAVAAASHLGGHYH
# Outline: as §1
# ETV5 = ETV5 (Homo sapiens, UniProt P41161 1-510); settings: protein: recombinant; tags: N-terminal GST; dsDNA, one strand shown
# Sequence of ETV5 (P41161 whole entry): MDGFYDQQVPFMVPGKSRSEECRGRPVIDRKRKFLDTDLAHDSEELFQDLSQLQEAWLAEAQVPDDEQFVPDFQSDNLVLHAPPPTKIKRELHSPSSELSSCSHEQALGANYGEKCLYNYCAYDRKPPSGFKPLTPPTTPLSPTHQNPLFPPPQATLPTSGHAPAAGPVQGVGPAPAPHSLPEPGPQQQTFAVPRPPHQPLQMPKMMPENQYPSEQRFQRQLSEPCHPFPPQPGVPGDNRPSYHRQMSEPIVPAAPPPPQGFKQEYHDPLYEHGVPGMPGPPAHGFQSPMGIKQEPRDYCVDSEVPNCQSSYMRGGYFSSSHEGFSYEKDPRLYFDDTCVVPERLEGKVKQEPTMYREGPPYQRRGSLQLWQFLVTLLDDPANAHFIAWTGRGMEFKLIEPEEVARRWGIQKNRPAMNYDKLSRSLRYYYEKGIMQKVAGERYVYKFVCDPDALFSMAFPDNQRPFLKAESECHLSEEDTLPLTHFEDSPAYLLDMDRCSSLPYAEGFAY
# Outline: as §1
# HSF1 = HSF1 (Homo sapiens, UniProt Q00613 1-529); settings: protein: recombinant; tags: N-terminal GST; chain copies: 3; dsDNA, one strand shown
# Sequence of HSF1 (Q00613 whole entry): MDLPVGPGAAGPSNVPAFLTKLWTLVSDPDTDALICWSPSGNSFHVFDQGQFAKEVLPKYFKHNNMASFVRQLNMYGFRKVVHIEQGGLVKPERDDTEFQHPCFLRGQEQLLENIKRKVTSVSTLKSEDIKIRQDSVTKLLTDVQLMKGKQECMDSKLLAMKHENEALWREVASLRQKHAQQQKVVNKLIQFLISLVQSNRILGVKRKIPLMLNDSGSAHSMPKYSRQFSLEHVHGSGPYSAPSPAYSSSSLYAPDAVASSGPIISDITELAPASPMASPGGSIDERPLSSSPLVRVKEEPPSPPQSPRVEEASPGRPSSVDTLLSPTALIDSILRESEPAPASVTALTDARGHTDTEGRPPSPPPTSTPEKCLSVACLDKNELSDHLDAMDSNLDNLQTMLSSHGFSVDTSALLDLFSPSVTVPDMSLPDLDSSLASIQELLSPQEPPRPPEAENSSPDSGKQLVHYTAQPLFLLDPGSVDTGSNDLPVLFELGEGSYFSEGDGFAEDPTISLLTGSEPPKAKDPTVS
# Outline: as §1
# SPIC = target: T8, SPIC (Homo sapiens, UniProt Q8N5J4 1-248); settings: protein: recombinant; tags: N-terminal GST; dsDNA, one strand shown
# T8 sequence: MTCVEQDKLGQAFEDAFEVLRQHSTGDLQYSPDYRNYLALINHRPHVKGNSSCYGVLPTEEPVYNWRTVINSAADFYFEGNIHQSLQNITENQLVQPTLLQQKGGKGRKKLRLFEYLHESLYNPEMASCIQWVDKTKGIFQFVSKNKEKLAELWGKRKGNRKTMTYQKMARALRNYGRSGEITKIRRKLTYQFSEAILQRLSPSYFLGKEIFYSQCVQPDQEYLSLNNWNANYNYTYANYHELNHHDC
# Outline: as §1
# ELF4 = ELF4 (Homo sapiens, UniProt Q99607 1-663); settings: protein: recombinant; tags: N-terminal GST; dsDNA, one strand shown
# Sequence of ELF4 (Q99607 whole entry): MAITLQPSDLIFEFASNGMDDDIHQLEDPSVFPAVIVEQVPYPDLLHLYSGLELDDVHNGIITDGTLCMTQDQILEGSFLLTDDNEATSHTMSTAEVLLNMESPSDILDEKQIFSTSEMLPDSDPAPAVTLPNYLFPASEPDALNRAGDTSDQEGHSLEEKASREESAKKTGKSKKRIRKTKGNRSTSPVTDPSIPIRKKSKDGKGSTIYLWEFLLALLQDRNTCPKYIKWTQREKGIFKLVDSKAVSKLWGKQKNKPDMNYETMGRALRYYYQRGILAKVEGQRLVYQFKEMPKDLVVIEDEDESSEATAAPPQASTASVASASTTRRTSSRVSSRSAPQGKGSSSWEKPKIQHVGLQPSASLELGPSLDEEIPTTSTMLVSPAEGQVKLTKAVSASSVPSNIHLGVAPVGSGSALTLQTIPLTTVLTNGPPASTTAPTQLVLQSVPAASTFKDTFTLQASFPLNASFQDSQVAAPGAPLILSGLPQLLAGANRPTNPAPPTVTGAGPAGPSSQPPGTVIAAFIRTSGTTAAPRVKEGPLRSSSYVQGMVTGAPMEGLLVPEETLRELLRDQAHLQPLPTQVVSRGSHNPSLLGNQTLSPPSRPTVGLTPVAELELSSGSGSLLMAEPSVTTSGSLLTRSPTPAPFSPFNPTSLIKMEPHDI
# Outline: as §1
# ELK4 = target: T9, ELK4 (Homo sapiens, UniProt P28324-2 1-405); settings: protein: recombinant; tags: N-terminal GST; dsDNA, one strand shown
# T9 sequence: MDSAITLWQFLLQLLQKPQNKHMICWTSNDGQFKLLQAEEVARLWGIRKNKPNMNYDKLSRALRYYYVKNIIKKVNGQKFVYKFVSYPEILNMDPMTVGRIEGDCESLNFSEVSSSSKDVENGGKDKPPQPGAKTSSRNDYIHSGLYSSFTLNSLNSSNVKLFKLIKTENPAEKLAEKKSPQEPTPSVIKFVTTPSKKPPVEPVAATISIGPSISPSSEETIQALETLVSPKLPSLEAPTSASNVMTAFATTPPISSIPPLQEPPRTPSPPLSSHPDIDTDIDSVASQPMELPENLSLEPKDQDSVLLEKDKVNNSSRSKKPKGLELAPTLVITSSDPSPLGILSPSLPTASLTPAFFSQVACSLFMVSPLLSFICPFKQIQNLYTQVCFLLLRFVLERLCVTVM
# Outline: as §1
# ETV2 = target: T10, ETV2 (Homo sapiens, UniProt O00321 1-342); settings: protein: recombinant; tags: N-terminal GST; dsDNA, one strand shown
# T10 sequence: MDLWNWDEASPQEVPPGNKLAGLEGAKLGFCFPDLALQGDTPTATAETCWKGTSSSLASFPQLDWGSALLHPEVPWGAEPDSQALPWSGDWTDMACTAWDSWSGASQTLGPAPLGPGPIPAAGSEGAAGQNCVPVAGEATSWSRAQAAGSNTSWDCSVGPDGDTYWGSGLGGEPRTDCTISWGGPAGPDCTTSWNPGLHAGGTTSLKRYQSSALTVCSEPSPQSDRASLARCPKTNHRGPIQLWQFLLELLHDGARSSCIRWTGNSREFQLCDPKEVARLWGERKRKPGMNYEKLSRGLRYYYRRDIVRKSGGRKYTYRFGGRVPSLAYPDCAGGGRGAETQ
# Outline: as §1
# ELF3 = target: T11, ELF3 (Homo sapiens, UniProt P78545 1-371); settings: protein: recombinant; tags: N-terminal GST; dsDNA, one strand shown
# T11 sequence: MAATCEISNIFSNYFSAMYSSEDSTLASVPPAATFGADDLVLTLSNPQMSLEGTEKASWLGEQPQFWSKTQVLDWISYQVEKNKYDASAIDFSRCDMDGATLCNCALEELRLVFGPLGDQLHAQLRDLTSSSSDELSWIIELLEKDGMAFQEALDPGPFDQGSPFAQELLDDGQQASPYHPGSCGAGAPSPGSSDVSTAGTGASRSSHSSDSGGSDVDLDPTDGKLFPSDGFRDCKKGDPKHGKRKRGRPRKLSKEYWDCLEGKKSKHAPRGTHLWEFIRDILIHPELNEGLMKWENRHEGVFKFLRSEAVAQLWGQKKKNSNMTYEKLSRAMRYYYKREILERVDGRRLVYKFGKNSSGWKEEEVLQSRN
# Outline: as §1
# CRX = CRX (Homo sapiens, UniProt O43186 1-299); settings: protein: recombinant; tags: N-terminal GST; dsDNA, one strand shown
# Sequence of CRX (O43186 whole entry): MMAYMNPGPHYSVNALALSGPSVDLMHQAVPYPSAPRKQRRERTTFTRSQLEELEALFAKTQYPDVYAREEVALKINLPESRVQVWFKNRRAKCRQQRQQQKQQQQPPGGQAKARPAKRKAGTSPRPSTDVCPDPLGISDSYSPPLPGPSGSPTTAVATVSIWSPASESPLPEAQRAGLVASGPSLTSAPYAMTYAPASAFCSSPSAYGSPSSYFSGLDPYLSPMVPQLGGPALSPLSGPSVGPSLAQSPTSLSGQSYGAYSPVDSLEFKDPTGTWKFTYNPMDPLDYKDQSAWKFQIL
# Outline: as §1
# ETV1 = ETV1 (Homo sapiens, UniProt P50549 1-477); settings: protein: recombinant; tags: N-terminal GST; dsDNA, one strand shown
# Sequence of ETV1 (P50549 whole entry): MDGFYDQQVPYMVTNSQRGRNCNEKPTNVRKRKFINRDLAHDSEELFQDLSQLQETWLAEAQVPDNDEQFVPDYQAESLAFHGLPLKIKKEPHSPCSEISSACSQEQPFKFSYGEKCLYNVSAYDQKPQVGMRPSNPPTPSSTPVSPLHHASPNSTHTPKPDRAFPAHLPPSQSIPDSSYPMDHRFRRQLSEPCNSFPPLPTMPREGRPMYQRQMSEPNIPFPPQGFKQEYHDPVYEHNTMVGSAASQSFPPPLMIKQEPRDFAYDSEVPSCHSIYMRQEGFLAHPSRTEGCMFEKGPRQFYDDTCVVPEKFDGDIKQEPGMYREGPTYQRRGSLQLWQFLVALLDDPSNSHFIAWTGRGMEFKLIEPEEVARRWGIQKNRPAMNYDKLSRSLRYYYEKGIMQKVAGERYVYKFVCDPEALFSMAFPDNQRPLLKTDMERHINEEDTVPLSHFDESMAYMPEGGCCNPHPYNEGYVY
# Outline: as §1
sequence,measurement,setting,value
TAGGGT,binding signal,FLI1,"1.04 fold enrichment (6-mer frequency, TF over GST control)"
same,binding signal,ELK1,"1.03 fold enrichment (6-mer frequency, TF over GST control)"
same,binding signal,GABPA,"1.11 fold enrichment (6-mer frequency, TF over GST control)"
same,binding signal,ERG,"1.03 fold enrichment (6-mer frequency, TF over GST control)"
same,binding signal,ELF1,"1.16 fold enrichment (6-mer frequency, TF over GST control)"
same,binding signal,EHF,"1.09 fold enrichment (6-mer frequency, TF over GST control)"
same,binding signal,SPI1,"1.13 fold enrichment (6-mer frequency, TF over GST control)"
same,binding signal,SPIB,"1.1 fold enrichment (6-mer frequency, TF over GST control)"
same,binding signal,ELK3,"1.04 fold enrichment (6-mer frequency, TF over GST control)"
same,binding signal,FEV,"1.07 fold enrichment (6-mer frequency, TF over GST control)"
same,binding signal,ETV5,"1.08 fold enrichment (6-mer frequency, TF over GST control)"
same,binding signal,HSF1,"1.06 fold enrichment (6-mer frequency, TF over GST control)"
same,binding signal,SPIC,"1.11 fold enrichment (6-mer frequency, TF over GST control)"
same,binding signal,ELF4,"1.09 fold enrichment (6-mer frequency, TF over GST control)"
same,binding signal,ELK4,"1.22 fold enrichment (6-mer frequency, TF over GST control)"
same,binding signal,ETV2,"1.16 fold enrichment (6-mer frequency, TF over GST control)"
same,binding signal,ELF3,"1.1 fold enrichment (6-mer frequency, TF over GST control)"
same,binding signal,CRX,"1.2 fold enrichment (6-mer frequency, TF over GST control)"
same,binding signal,ETV1,"1.01 fold enrichment (6-mer frequency, TF over GST control)"
